Assay results from PubChem BioAssay.
The source made the active and inactive calls.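 Rule for the calls: active = compounds killing one labelled cell type while sparing the other, by normalised counts and ratio limits, not self-fluorescent; inactive = the rest.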

Test: EMT-state selective cytotoxicity in co-culture – imaging, PC-3E GFP, TEM4-18 mCherry, primary screen (AID 1345086);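 note: normalised mesenchymal count divided by normalised epithelial count so high means epithelial killing; cells exposed to compound for 72 h before imaging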
Details: PC-3E GFP / TEM4-18 mCherry co-culture, imaging cell counts; at 1 µM; actives lie on both sides; counts scaled to control wells, 1 = unselective

Row | Structure (SMILES) | red/green cell ratio (normalised)
1 | C/C1=C/CC(C)(C)/C=C/C/C(C)=C/CC1 | 0.95 (inactive)
2 | COc1cc(O)c(C(=O)/C=C/c2ccc(O)c(OC)c2)c(OC)c1 | 0.93 (inactive)
3 | CC(=O)O[C@@H]1CC2C(C)(C)[C@H](O)C=C[C@]2(C)C2CC[C@@]3(C)[C@H](c4ccoc4)OC(=O)C4OC43[C@@]21C (some centres not stated) | 1.02 (inactive)
4 | CC1(C)C(=O)C=C[C@@]2(C)C1CC(=O)[C@]1(C)C2CC[C@@]2(C)[C@H](c3ccoc3)OC(=O)[C@H]3O[C@]321 (some centres not stated) | 1.47 (inactive)
5 | COc1ccc(-c2coc3c(O)c(O)c(OC)cc3c2=O)cc1 | 0.97 (inactive)
6 | C=C[C@@H](C1=CC(=O)C(OC)=C(OC)C1=O)c1ccccc1 | 0.99 (inactive)
7 | CC(=O)Oc1cc2c(c(C)c1OC(C)=O)CC=C1[C@@]2(C)CC[C@@]2(C)C3C[C@](C)(C(=O)O)CC[C@]3(C)CC[C@]12C (some centres not stated) | 0.58 (inactive)
8 | COc1ccc2oc3ccccc3c(=O)c2c1 | 0.95 (inactive)
9 | C=CCCCCCCCCCCCc1ccco1 | 1.12 (inactive)
10 | C#CCCCCCCCCCCCc1ccco1 | 0.97 (inactive)
11 | COc1cc(OC)c2c(=O)c(O)c(-c3ccc(OC)c(OC)c3)oc2c1 | 0.83 (inactive)
12 | O=C(/C=C/c1ccc(O)cc1)c1ccccc1O | 0.93 (inactive)
13 | O=C(/C=C/c1ccccc1)c1ccc(O)cc1O | 0.95 (inactive)
14 | CC(C)(N=NC(C)(C)C(=N)N)C(=N)N | 1.04 (inactive)
15 | O=c1cc(-c2ccccc2O)oc2cc(O)ccc12 | 1 (inactive)
16 | CC[C@@H](C(=O)[C@@H](C)[C@@H](O)[C@H](C)[C@@H]1O[C@@H]([C@@H](CC)C(=O)O)CC[C@@H]1C)[C@H]1OC2(C=C[C@@H](O)[C@]3(CC[C@@](C)([C@H]4CC[C@](O)(CC)[C@H](C)O4)O3)O2)[C@H](C)C[C@@H]1C (some centres not stated) | 0.65 (active)
17 | CN(C)CC(=O)OC[C@@H](O)[C@@H](O)[C@H](O)[C@@H](O)C(=O)O | 1.02 (inactive)
18 | CNc1ccccc1C(=O)N1CCc2c([nH]c3ccccc23)C1=O | 1.01 (inactive)
19 | CC(=O)O[C@@H]1CC[C@@]2(C)C(CC[C@]3(C)C2CC=C2C4CC(C)(C)CC[C@]4(C(=O)O)CC[C@]23C)C1(C)C (some centres not stated) | 0.84 (inactive)

Row | Structure (SMILES) | red/green cell ratio (normalised)
20 | CC(=O)Oc1ccc2c(c1C(C)C)CCC1C(C)(C)CCC[C@]21C (some centres not stated) | 0.8 (inactive)
21 | COc1ccc2c(c1)O[C@H]1c3ccc(OC)cc3OC[C@@H]21 | 1.06 (inactive)
22 | O=c1cc(-c2ccc(O)cc2)oc2ccc(O)cc12 | 1 (inactive)
23 | C=C[C@@]1(C)CC(=O)[C@@]2(O)[C@](C)(O1)[C@@H](O)[C@@H](O)C1C(C)(C)CC[C@H](O)[C@@]12C (some centres not stated) | 1.15 (inactive)
24 | C[C@@H]1O[C@@H](O[C@H]2[C@H](Oc3cc(O)c4c(=O)cc(-c5ccc(O)cc5)oc4c3)O[C@H](CO)[C@@H](O)[C@@H]2O)[C@H](O)[C@H](O)[C@H]1O | 1.02 (inactive)
25 | CC(=O)O[C@H]1C[C@@H](O)C(C)(C)C2C[C@@H](OC(C)=O)[C@]3(C)C(CC[C@@]4(C)[C@H](c5ccoc5)OC(=O)C5OC543)[C@]21C (some centres not stated) | 0.84 (inactive)
26 | CC1(C)CC[C@]2(C(=O)O)CC[C@]3(C)C(=CCC4[C@@]5(C)CC[C@@H](O)C(C)(C)C5CC[C@]43C)C2C1 (some centres not stated) | 1 (inactive)
27 | COc1cc2oc3cc(OC)c(OC)c(CC=C(C)C)c3c(=O)c2c(O)c1CC=C(C)C | 0.97 (inactive)
28 | COc1ccc([C@@H](C)C(=O)c2ccc(O)cc2O)cc1 | 1.1 (inactive)
29 | COc1cc2c(cc1OC)-c1c(oc3cc(O)cc(O)c3c1=O)CO2 | 1.08 (inactive)
30 | O=C(O)/C=C/C=C/c1ccc2c(c1)OCO2 | 1.14 (inactive)
31 | COc1cc(OC)c(C(C)=O)c(O)c1C | 0.96 (inactive)
32 | CC(CCC(=O)O)[C@H]1CCC2C3C[C@H](O)[C@@H]4C[C@H](O)CC[C@]4(C)C3CC[C@@]21C (some centres not stated) | 0.83 (inactive)
33 | O=c1ccn([C@@H]2O[C@H](COP(=O)(O)OP(=O)(O)OP(=O)(O)O)[C@@H](O)[C@H]2O)c(=O)[nH]1 | 1.18 (inactive)
34 | C[C@]12CCC3c4ccc(OC(=O)c5ccccc5)cc4CCC3C1CCC2=O (some centres not stated) | 0.85 (inactive)
35 | CC(C)c1ccc2c(c1)CCC1C(C)(C(N)=O)CCCC21C (configuration not stated) | 1.04 (inactive)
36 | C=CCS(=O)C[C@H](N)C(=O)O (some centres not stated) | 0.94 (inactive)
37 | CCCc1cc(OC)c2c(c1)OCO2 | 1.07 (inactive)
